PubChem BioAssay AID678 (Vanderbilt High Throughput Screening Facility, 2007)
About 15 (0.9%) of roughly 1,700 compounds were called active.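 The calls were made as follows: active = fluorescence response below the plate's average for near-maximal glutamate wells, less 3 SD of those wells; inactive = the rest.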 Only a sample is shown.

The molecules below were run against Metabotropic glutamate receptor 4 (Homo sapiens) (UniProt Q14833) (assay: human mGluR4 response to M1 antagonist hits, M1 allosteric modulator project, cell-based, antagonist mode, secondary assay 1 (AID 678;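 also: raw unnormalized fluorescence span taken in the window right after glutamate addition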)). Conditions: CHO-mGluR4 calcium flux, Fluo-4 fluorescence, glutamate EC80; at 10 µM; active compounds read low.

Fluorescence response (max-min), inactive:
CN1CCN(c2ccc(NC(=O)COc3ccc(Cl)cc3Cl)cc2)CC1 245, O=C(C(c1ccccc1)c1ccccc1)N1CCN(CC(O)COc2ccccc2)CC1 (stereo unspecified) 172, C=CCSc1nc2ccccc2[nH]1 255, COC(CCN(C)C)(c1ccccc1)c1ccccc1 257, CCN1CCN(c2c(Cl)cccc2NC(=O)c2ccc(Br)o2)CC1 203, O=C(Nc1ccncc1)c1c(F)cccc1F 195, CCn1c(=O)cc(OCC(=O)NCCCN2CCN(c3cccc(Cl)c3)CC2)c2ccccc21 275, CCOC(=O)c1c(NC(=O)CSc2nnc(CN3CCOCC3)n2C)sc2c1CCCC2 212, COC(=O)c1ccc(C2C3=C(Nc4nnnn42)c2ccccc2OC3)cc1 (stereo unspecified) 256, CCC/C(O)=C1\C(=O)CC(C)(C)CC1=Nc1ccccc1OC 272, CCOC(=O)Nc1ccc2c(c1)N(C(=O)CN1CCN3CCCC3C1)c1ccccc1CC2 (stereo unspecified) 187, O=C(c1ccc(-n2cnnn2)cc1)N1CCN(C(c2ccccc2)c2ccccc2)CC1 242, CCOC(=O)N1CCN(S(=O)(=O)c2cc(Br)cc3c2N(C(=O)C2CC2)CC3)CC1 246, Cc1cc(C)n(-c2nc(SCC(=O)N3CCCC3)c3c4c(sc3n2)CCCC4)n1 193, CCCCN(CCCC)C(=O)CCS(=O)(=O)c1ccc2c(c1)n(C)c(=O)c(=O)n2C 272, C=C(C)Cn1c(N2CCCC2)nc2c1c(=O)[nH]c(=O)n2C 203, Cc1c(C)c2cc3c4c(oc3c(C)c2oc1=O)CCCC4 174, CCN1C(=O)/C(=C2\SC(N3CCCCC3)=NC2=O)c2ccccc21 235, CCCCOc1ccc(C(C)(O)CCN2CCOCC2)cc1 (stereo unspecified) 209, O=C(CCCN1C(=O)CSc2ncccc21)N1CCN(c2cccc(C(F)(F)F)c2)CC1 263, COc1ccccc1OCCOc1ccc(/C=N/n2cnnc2)cc1 239
